Drawing on the supplement of paper PMC10849652, this text covers log2 fold change for 39 targets.

Of roughly 8,800 targets only a part is listed; those with a hit were picked by preference. About 0.5% of all pairs of compound and target were hits. A number with no mark means an inactive call.

UniProt Q14839, sequence (Q14839 whole entry, looked up): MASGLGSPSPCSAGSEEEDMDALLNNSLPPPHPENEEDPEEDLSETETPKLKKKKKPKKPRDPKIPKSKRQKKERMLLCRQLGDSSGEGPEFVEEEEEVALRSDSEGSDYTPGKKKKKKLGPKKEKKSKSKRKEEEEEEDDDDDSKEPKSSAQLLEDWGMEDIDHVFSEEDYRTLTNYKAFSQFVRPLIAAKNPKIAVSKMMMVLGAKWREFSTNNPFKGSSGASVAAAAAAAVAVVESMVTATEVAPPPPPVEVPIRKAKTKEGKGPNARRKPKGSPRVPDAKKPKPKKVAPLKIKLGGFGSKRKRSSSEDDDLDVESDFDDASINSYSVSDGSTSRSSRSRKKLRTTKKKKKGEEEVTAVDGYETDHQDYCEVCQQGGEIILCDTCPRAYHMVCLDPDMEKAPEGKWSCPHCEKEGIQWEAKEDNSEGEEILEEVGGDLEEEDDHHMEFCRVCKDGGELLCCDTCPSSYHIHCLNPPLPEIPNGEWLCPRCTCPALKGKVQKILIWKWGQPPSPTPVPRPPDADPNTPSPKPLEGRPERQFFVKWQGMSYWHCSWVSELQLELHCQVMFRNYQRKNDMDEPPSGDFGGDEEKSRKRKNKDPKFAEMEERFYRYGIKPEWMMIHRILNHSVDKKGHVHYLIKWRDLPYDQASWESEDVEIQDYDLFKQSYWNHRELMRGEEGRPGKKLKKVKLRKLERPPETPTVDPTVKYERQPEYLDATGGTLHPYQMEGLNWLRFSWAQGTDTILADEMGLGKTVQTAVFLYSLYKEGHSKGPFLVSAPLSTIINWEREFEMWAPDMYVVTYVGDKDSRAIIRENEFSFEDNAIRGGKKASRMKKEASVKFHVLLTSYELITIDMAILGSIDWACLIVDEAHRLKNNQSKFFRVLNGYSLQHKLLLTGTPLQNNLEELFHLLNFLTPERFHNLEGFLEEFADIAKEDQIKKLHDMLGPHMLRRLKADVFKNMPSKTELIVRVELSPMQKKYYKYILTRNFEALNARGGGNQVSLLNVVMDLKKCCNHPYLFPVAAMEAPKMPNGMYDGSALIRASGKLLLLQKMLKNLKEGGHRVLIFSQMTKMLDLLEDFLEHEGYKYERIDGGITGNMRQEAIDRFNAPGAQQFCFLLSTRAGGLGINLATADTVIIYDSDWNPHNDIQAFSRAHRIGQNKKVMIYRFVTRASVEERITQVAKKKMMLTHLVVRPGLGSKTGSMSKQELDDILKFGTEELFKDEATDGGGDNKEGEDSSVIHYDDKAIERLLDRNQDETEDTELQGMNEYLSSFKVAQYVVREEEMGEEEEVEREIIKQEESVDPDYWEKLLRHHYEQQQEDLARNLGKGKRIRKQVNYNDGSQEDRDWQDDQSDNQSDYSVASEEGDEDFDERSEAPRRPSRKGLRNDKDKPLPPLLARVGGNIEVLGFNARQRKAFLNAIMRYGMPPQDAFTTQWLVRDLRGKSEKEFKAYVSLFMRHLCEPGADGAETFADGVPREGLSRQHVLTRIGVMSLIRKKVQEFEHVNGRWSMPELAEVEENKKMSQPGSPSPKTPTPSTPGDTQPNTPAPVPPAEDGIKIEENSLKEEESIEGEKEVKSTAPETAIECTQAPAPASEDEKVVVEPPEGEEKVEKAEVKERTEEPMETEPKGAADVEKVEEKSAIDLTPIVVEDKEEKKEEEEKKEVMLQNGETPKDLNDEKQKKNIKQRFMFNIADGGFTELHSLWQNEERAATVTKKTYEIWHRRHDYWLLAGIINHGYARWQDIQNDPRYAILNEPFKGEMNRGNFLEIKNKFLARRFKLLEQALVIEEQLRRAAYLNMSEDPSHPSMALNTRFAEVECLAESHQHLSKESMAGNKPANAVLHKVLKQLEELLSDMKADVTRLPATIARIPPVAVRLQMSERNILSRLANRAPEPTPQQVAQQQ
UniProt O75419, sequence (O75419 whole entry, looked up): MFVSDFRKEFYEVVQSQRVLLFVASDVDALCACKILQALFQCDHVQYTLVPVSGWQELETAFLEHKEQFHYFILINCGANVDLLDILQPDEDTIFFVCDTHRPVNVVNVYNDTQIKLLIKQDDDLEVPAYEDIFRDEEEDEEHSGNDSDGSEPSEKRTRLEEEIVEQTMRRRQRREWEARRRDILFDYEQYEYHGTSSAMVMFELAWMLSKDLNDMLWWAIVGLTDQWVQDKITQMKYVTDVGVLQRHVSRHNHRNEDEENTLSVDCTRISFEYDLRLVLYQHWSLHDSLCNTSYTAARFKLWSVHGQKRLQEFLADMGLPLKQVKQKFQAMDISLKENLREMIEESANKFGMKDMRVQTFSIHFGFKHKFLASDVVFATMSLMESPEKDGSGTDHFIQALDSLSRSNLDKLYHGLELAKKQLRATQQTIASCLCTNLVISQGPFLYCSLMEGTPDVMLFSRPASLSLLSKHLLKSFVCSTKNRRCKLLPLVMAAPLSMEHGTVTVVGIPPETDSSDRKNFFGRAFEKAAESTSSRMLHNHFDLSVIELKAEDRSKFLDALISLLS
UniProt Q14692, sequence (Q14692 whole entry, looked up): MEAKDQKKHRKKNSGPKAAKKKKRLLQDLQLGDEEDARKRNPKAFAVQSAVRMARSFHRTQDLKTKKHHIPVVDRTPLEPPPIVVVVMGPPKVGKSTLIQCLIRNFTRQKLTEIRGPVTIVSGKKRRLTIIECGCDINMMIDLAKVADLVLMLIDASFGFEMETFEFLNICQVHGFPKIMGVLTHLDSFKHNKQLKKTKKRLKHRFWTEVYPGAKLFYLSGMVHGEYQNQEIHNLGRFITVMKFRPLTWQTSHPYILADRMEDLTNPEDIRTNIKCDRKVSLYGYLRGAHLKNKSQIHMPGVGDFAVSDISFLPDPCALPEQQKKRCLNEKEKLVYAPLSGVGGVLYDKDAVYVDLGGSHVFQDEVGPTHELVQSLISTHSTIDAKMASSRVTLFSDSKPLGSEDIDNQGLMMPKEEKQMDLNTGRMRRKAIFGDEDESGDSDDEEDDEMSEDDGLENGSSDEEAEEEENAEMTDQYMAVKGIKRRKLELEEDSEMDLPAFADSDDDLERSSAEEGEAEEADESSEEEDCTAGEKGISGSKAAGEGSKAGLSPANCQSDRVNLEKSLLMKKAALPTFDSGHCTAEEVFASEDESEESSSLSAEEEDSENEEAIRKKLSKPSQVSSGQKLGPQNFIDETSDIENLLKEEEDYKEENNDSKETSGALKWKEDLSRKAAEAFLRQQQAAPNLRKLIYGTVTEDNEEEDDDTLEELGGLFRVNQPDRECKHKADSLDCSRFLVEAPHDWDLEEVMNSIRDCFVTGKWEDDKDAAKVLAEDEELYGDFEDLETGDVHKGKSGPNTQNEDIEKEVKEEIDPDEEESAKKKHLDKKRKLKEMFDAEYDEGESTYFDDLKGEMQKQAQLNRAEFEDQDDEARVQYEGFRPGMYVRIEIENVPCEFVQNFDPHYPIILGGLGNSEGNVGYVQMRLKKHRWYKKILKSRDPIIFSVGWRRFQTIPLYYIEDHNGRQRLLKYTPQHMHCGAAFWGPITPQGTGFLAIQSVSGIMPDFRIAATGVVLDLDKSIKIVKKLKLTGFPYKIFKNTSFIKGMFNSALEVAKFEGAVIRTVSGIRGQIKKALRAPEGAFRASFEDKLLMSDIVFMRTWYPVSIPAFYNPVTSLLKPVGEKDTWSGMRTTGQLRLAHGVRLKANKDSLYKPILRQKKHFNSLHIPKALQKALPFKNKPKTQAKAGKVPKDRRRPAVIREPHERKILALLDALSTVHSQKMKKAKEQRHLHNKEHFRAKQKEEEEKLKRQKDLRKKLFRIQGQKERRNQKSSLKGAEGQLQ
UniProt Q8N5I9, sequence (Q8N5I9 whole entry, looked up): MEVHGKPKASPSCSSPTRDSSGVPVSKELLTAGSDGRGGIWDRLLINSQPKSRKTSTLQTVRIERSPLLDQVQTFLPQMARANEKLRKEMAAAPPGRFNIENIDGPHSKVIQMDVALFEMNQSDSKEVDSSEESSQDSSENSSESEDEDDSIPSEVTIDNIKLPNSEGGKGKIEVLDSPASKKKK
UniProt O43709, sequence (O43709 whole entry, looked up): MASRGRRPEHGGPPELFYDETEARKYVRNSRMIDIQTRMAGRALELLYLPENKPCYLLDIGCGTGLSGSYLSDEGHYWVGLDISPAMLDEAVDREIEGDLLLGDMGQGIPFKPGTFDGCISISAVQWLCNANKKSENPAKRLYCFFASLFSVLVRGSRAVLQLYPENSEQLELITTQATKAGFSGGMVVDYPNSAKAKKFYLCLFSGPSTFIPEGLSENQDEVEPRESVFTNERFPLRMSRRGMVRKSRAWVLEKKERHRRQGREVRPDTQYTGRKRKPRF
UniProt Q9H3Q1, sequence (Q9H3Q1 whole entry, looked up): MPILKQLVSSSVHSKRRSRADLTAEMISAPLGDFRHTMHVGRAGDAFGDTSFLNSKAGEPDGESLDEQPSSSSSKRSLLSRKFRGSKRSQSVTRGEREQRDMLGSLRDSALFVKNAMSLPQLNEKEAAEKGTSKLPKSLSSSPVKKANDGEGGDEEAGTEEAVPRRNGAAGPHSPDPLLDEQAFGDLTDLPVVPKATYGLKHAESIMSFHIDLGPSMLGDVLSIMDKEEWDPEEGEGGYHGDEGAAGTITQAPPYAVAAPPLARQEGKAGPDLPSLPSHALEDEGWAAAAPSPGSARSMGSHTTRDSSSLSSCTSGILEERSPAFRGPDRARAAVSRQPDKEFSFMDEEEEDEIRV
UniProt Q96A33, sequence (Q96A33 whole entry, looked up): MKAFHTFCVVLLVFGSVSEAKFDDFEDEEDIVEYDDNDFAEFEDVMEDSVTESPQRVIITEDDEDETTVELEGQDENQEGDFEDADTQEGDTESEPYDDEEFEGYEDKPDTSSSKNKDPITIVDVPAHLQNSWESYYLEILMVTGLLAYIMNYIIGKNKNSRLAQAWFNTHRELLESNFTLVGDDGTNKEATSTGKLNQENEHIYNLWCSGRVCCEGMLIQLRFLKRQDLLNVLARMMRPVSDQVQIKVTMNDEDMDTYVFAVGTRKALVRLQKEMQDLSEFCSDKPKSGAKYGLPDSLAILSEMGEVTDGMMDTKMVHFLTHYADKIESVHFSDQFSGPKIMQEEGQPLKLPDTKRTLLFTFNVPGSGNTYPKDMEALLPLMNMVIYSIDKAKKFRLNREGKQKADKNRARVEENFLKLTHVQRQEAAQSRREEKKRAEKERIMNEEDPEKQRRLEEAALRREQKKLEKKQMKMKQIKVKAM

Compound in one assay: Cc1cc(Nc2cc(CN3CCOCC3)c3nc(C)c(Cc4ccc(Cl)cc4F)n3n2)n[nH]1 [gandotinib]
Nature of the assay: log2 fold change, soluble protein after heating vs DMSO (PISA); higher = thermal stabilisation; K562 lysate, 10 uM; active = over 0.2 and 3.5 SD of the protein, either way, in both replicates (recomputed). In short, it runs like this:
(§1)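 Soluble protein was defined as the supernatant remaining after 21,000xg for 90 min, following pooling of heated aliquots and adjustment to 0.5% NP-40 at 4°C. Before that, crude K562 extract at 1 mg/mL protein in PBS pH 7.4 with 1 mM MgCl2 was treated with 10 μM compound for 30 min and heated for 3 min across 48°C-58°C. Quantification used TMTpro 16plex LC-MS/MS with channel sums equalised, and values are log-two fold changes in thermal stability relative to solvent controls from duplicates.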
Turning to CD63 (UniProt P08962), the log2 fold change is 0.209.

Regarding ATR (UniProt Q13535), the log2 fold change was 0.117.

In the case of CCDC47 (UniProt Q96A33), the log2 fold change was -0.145.

For the target CCNA2 (UniProt P20248), the log2 fold change is 0.091.

Regarding CHD4 isoform 2 (UniProt Q14839), the log2 fold change is 0.005.

As for CENPQ (UniProt Q7L2Z9), the log2 fold change is 0.071.

Take BLM (UniProt P54132): the log2 fold change is -0.267 (active).

On to ATP6V0A2 (UniProt Q9Y487), for which the log2 fold change is 0.108.

On to BTAF1 (UniProt O14981), for which the log2 fold change was -0.004.

Turning to CDC42EP4 (UniProt Q9H3Q1), the log2 fold change was 0.223 (active).

Take BMS1 (UniProt Q14692): the log2 fold change is 0.043.

Consider CDK9 isoform 2 (UniProt P50750), for which the log2 fold change is 0.074.

As for C12orf45 (UniProt Q8N5I9), the log2 fold change was 0.148.

Regarding BCKDHB (UniProt P21953), the log2 fold change is 0.015.

Take CDC45 isoform 3 (UniProt O75419): the log2 fold change was -0.079.

Take BUD23 isoform 3 (UniProt O43709): the log2 fold change is 0.136.

In the case of CARD9 (UniProt Q9H257), the log2 fold change is -0.032.

Compound in the next assay: Cc1cc(Nc2cc(N3CCN(C)CC3)nc(Sc3ccc(NC(=O)C4CC4)cc3)n2)n[nH]1 [tozasertib]
The description is as above. The essentials:
as §1
As to BRD4 (UniProt O60885), the log2 fold change is -0.031.

Take CAMKK1 isoform 2 (UniProt Q8N5S9): the log2 fold change was -0.067.

Turning to ATG13 isoform 2 (UniProt O75143), the log2 fold change is 0.05.

As to ATAD1 (UniProt Q8NBU5), the log2 fold change was 0.017.

In the case of BSDC1 (UniProt Q9NW68), the log2 fold change is -0.005.

With ATP5PF isoform 2 (UniProt P18859), the log2 fold change was -0.018.

Consider CAD (UniProt P27708), for which the log2 fold change is 0.

As for CHCHD2 (UniProt Q9Y6H1), the log2 fold change was 0.102.

CHCHD4 isoform 2 (UniProt Q8N4Q1): the log2 fold change was -0.041.

Regarding CCNC (UniProt P24863), the log2 fold change was -0.025.

As for CELF2 isoform 3 (UniProt O95319), the log2 fold change was 0.017.

Consider CEP120 (UniProt Q8N960), for which the log2 fold change was -0.096.

Take CCDC25 (UniProt Q86WR0): the log2 fold change is -0.021.

As to CELF1 isoform 4 (UniProt Q92879), the log2 fold change is 0.019.

Regarding BNIP1 (UniProt Q12981), the log2 fold change is 0.017.

On to CHD5 (UniProt Q8TDI0), for which the log2 fold change was -0.074.

Regarding ATP2B4 (UniProt P23634), the log2 fold change is 0.046.

In the case of CANX isoform 2 (UniProt P27824), the log2 fold change is 0.015.

Consider BCKDK (UniProt O14874), for which the log2 fold change was -0.039.

For the target CCAR2 (UniProt Q8N163), the log2 fold change is 0.026.

Take CDC40 (UniProt O60508): the log2 fold change is -0.038.

On to CDK5RAP2 (UniProt Q96SN8), for which the log2 fold change was 0.024.

As to CD63 (UniProt P08962), the log2 fold change was 0.013.

For ATR (UniProt Q13535), the log2 fold change was 0.044.

As for CCDC47 (UniProt Q96A33), the log2 fold change was -0.009.

For the target CCNA2 (UniProt P20248), the log2 fold change is -0.073.

As for CHD4 isoform 2 (UniProt Q14839), the log2 fold change was 0.011.

In the case of CENPQ (UniProt Q7L2Z9), the log2 fold change was -0.196.

As to BLM (UniProt P54132), the log2 fold change is 0.057.

ATP6V0A2 (UniProt Q9Y487): the log2 fold change is 0.004.

As for BTAF1 (UniProt O14981), the log2 fold change is 0.

With CDC42EP4 (UniProt Q9H3Q1), the log2 fold change is -0.017.

As for BMS1 (UniProt Q14692), the log2 fold change is 0.018.

CDK9 isoform 2 (UniProt P50750): the log2 fold change is -0.108.

As for C12orf45 (UniProt Q8N5I9), the log2 fold change is -0.044.

For BCKDHB (UniProt P21953), the log2 fold change is 0.09.

In the case of CDC45 isoform 3 (UniProt O75419), the log2 fold change was 0.

On to BUD23 isoform 3 (UniProt O43709), for which the log2 fold change is -0.073.

For CARD9 (UniProt Q9H257), the log2 fold change was 0.022.

Compound in the next assay: Cc1ccc(-n2nc(C(C)(C)C)cc2NC(=O)Nc2ccc(OCCN3CCOCC3)c3ccccc23)cc1 [doramapimod]
The assay is described as above. In short, it runs like this:
as §1
BRD4 (UniProt O60885): the log2 fold change is 0.016.

On to CAMKK1 isoform 2 (UniProt Q8N5S9), for which the log2 fold change is 0.016.

ATG13 isoform 2 (UniProt O75143): the log2 fold change was 0.049.

Turning to ATAD1 (UniProt Q8NBU5), the log2 fold change was 0.015.

BSDC1 (UniProt Q9NW68): the log2 fold change is 0.098.

Turning to ATP5PF isoform 2 (UniProt P18859), the log2 fold change was -0.083.

CAD (UniProt P27708): the log2 fold change is 0.02.

On to CHCHD2 (UniProt Q9Y6H1), for which the log2 fold change was -0.021.

For CHCHD4 isoform 2 (UniProt Q8N4Q1), the log2 fold change was 0.047.

Turning to CCNC (UniProt P24863), the log2 fold change is 0.332 (active).

Regarding CELF2 isoform 3 (UniProt O95319), the log2 fold change was -0.579 (active).

Consider CEP120 (UniProt Q8N960), for which the log2 fold change was 0.107.

As for CCDC25 (UniProt Q86WR0), the log2 fold change is 0.065.

As to CELF1 isoform 4 (UniProt Q92879), the log2 fold change is -0.605 (active).

As for BNIP1 (UniProt Q12981), the log2 fold change was 0.071.

As to CHD5 (UniProt Q8TDI0), the log2 fold change was 0.034.

Turning to ATP2B4 (UniProt P23634), the log2 fold change was 0.049.

On to CANX isoform 2 (UniProt P27824), for which the log2 fold change is 0.006.

On to BCKDK (UniProt O14874), for which the log2 fold change is -0.033.

As for CCAR2 (UniProt Q8N163), the log2 fold change was 0.022.

In the case of CDC40 (UniProt O60508), the log2 fold change is -0.005.

As for CDK5RAP2 (UniProt Q96SN8), the log2 fold change is 0.003.

With CD63 (UniProt P08962), the log2 fold change is 0.077.

With ATR (UniProt Q13535), the log2 fold change is 0.068.

On to CCDC47 (UniProt Q96A33), for which the log2 fold change is -0.018.

Take CCNA2 (UniProt P20248): the log2 fold change was 0.059.

In the case of CHD4 isoform 2 (UniProt Q14839), the log2 fold change is 0.021.

As for CENPQ (UniProt Q7L2Z9), the log2 fold change was 0.001.

With BLM (UniProt P54132), the log2 fold change was 0.018.

As for ATP6V0A2 (UniProt Q9Y487), the log2 fold change is 0.023.

Take BTAF1 (UniProt O14981): the log2 fold change is 0.046.

As to CDC42EP4 (UniProt Q9H3Q1), the log2 fold change is 0.157.

BMS1 (UniProt Q14692): the log2 fold change was 0.047.

Take CDK9 isoform 2 (UniProt P50750): the log2 fold change is -0.02.

C12orf45 (UniProt Q8N5I9): the log2 fold change is -0.023.

In the case of BCKDHB (UniProt P21953), the log2 fold change is 0.064.

For the target CDC45 isoform 3 (UniProt O75419), the log2 fold change is -0.002.

Turning to BUD23 isoform 3 (UniProt O43709), the log2 fold change is -0.035.

For the target CARD9 (UniProt Q9H257), the log2 fold change is 0.032.
